Results reported in PubChem BioAssay AID1851 (National Center for Advancing Translational Sciences (NCATS), 2009).
Hit rate of the full screen: of about 16,000 compounds, about 2,600 (16%) were called active. Another 20% or so got no clear call; they are omitted. These entries were drawn from the full list. Values without a mark were called inactive. Calls follow the shape of the dose curve; as a rule, active = well fitted curve in the direction sought with a large enough effect; inconclusive = small, poorly fitted or top-dose-only effect, or effect the other way; inactive = no such curve, though single readings can be large or run the other way.

Target: Cytochrome P450 2D6 (Homo sapiens) (UniProt P10635)
Sequence (P10635 whole entry, looked up): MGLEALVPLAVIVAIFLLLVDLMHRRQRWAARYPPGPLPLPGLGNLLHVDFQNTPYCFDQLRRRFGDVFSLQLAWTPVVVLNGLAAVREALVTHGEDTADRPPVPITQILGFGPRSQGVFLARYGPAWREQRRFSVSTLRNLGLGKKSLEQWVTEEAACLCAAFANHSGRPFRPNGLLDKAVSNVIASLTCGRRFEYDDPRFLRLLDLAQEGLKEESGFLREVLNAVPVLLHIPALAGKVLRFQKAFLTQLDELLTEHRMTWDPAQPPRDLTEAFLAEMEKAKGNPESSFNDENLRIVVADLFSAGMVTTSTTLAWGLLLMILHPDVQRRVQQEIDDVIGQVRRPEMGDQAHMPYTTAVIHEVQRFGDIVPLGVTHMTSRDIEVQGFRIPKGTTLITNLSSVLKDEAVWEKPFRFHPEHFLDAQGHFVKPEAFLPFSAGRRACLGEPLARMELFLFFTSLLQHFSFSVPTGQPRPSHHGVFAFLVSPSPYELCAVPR
Test: Cytochrome panel assay with activity outcomes
Conditions: recombinant CYP, pro-luciferin dealkylation, luminescence, p450-cyp2d6; series mostly up to 57.1 µM; activity, negative = inhibition: at the top concentration
% is scaled to controls: 0 for no effect and ±100 for the full control effect.

| Compound | activity, negative = inhibition | AC50 |
| --- | --- | --- |
| COc1ccc(C2=C(C#N)C(=O)OC2)cc1 | -1.14% | – |
| Cc1cc(C)cc(-n2nnnc2SCC(=O)Nc2nc(-c3ccc(Cl)cc3)cs2)c1 | -11.9% | – |
| COc1ccc(/C=C/C(=O)Nc2ccccc2C(=O)N2CCCC2)cc1 | -9.24% | – |
| Nc1nc(-c2ccccc2)c(-c2ccccc2)c(-c2nc(N)nc(-c3ccccc3)c2-c2ccccc2)n1 | -0.539% [at 11.4 µM] | – |
| Cn1c(=O)c2c(ncn2CC(COCc2ccccc2Cl)OCc2ccccc2Cl)n(C)c1=O (centres undefined) | – | 15.8 µM (active) |
| O=C(c1cc(C(F)(F)F)cc(C(F)(F)F)c1)N1CCC[C@@]2(CCN(Cc3nccs3)C2)C1 | -15.2% | – |
| C/C(Cn1nc([N+](=O)[O-])cc1C)=N\NC(=O)c1ccc(O)cc1O | 12.2% | – |
| Cc1cc2c(c(=O)o1)[C@@H](O)[C@H]1O[C@@H]1C2=O | 3.46% [at 11.4 µM] | – |
| COc1cccc(-c2nc(NC3CC3)c3ccccc3n2)c1 | – | 7.94 µM (active) |
| CC(=O)[C@H]1CC[C@H]2[C@@H]3C=CC4=CC(=O)CC[C@@]4(C)[C@H]3CC[C@]12C | -2.12% [at 25.6 µM] | – |
| COc1ccc(C(=O)Oc2cc(/C=N/NS(=O)(=O)c3ccc(C)cc3)ccc2OC)cc1 | 1.92% | – |
| CCCc1nc2sc3ccccc3c(=O)c2c(=O)n1CCOC | 12.1% | – |
| O=C(O)c1ccc(CNCc2ccccc2)cc1 | 8.97% [at 11.4 µM] | – |
| Cc1nn2c3c(cnc2c1-c1ccccc1)C(=O)CC(c1ccccc1)C3 (centres undefined) | -5.55% | – |
| CC(C)c1nnc(-c2ccc(Cl)cc2)c(N(C)C)n1 | -23.6% | – |
| O=C(Nc1cc(C(F)(F)F)ccc1N1CCCCC1)c1ccc(Br)o1 | 0.271% | – |
| O=C(CN1C(=O)NC2(CCCC2)C1=O)NCCC1=CCCCC1 | 5.39% | – |
| Cc1ccc(S(=O)(=O)N/N=C/c2cccn2-c2ccc(Cl)cc2)cc1 | 3.13% | – |
| CCOc1ccc(NC(=O)CN2CCN(S(=O)(=O)c3ccc(Cl)cc3)CC2)cc1 | -13% | – |
| Cc1ccc2nc(CC(=O)c3ccc4ccccc4c3)c(=O)[nH]c2c1 | -4.59% [at 11.4 µM] | – |
| Cc1c(NC(=O)CSc2nnnn2C)c(=O)n(-c2ccccc2)n1C | 3.7% | – |
| Cn1cc(-c2nc3cnc(N4CCOCC4)nc3n(C3CC3)c2=O)c2ccccc21 | 0.0209% | – |
| Cc1cccc(CSCCNC(=O)c2ccc(N(C)S(=O)(=O)c3ccccc3)cc2)c1 | – | 3.98 µM (active) |
| CCCNC(=O)OC[C@@H]1O[C@H](CCO/N=C(\C)CCC(=O)OC[C@@H]2O[C@H](c3ccccc3)C=C[C@@H]2Oc2ccc(OC)cc2)C=C[C@@H]1Oc1ccc(OC)cc1 | 5.63% [at 11.4 µM] | – |
| Cc1cccc(CNc2cc(-c3ccoc3)ncn2)c1 | – | 25.1 µM (active) |
| CO[C@H]1COC(=O)[C@H](C)NC(=O)C/C=C\[C@@H](C)[C@@H](NS(=O)(=O)c2ccc(C)cc2)COC(=O)C/C=C\[C@@H]1C | 6.92% [at 11.4 µM] | – |
| CC(=O)N1CCC[C@@]2(CCN(c3ccccc3)C2)C1 | -6.82% | – |
| O=C(c1cc(C(F)(F)F)cc(C(F)(F)F)c1)N1CCC[C@@]2(CCN(Cc3ccccc3)C2)C1 | – | 10 µM (active) |
| CC(C)Nc1nc(Oc2ccc(Cl)cc2)cc(C(F)(F)F)n1 | -11.5% | – |
